We go through 13 molecules from PubChem BioAssay.

SMILES strings stand for the structures. Calls of active or inactive are those of the source.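 How the source made its calls, unless noted: active means inhibition of the reporter signal at or above 50%; inactive means inhibition below 50%.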

Assay [1] can be described thus: inhibitors of TNFa-induced NFkB p65 translocation, primary screen, imaging, HUVEC, MLSMR starter and 10KST1 sets (AID 438;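 active means inhibition above 20% together with a positive visual image hit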;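 further: compound added about 3h40 before a 20 min TNFalpha stimulation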;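 on inhibition: signal is the nuclear over cytoplasmic p65 intensity ratio per well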). Conditions: HUVEC TNFa-induced p65 nuclear translocation; cell count: measured here: nuclei count (cytotoxicity indicator), at 2.08 µM; inhibition: at 2 µM, stronger effect = higher value, 0% TNFa-plus-vehicle, 100% no-TNFa wells.
The nature of assay [2]: inhibitors of mutant huntingtin aggregation, primary screen, imaging, exon1htt(103Q)mCFP cells, high-content imaging (AID 483;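 active means visual image review flags a hit and inhibition of aggregation exceeds 20%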;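 further: compound exposure lasted 3 days before fixation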;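 on nuclei count: percent of the per-plate median nuclei count of sample wells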). Conditions: exon1htt(103Q)mCFP cell line, aggregate imaging, at 2 µM; inhibition of aggregation: stronger effect = higher value; nuclei count: measured here: cell count, toxicity.
A short description of assay [3]: inhibitors of E-selectin induction by TNFa, primary screen, imaging, HUVEC, immunofluorescence, MLSMR starter and 10KST1 sets (AID 487;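 active means visually confirmed hit in the image check and inhibition above 20%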;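 on inhibition: signal is fraction of cell area covered by stained E-selectin grains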;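 on nuclei count: 100% = median nuclei count of all wells on the same plate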). The settings on record: HUVEC TNFalpha-induced E-selectin immunofluorescence imaging, at 2 µM; inhibition: stronger effect = higher value; nuclei count: measured here: cell number, toxicity.
The target in assay [4] is Voltage-gated potassium channel subunit beta-2 (Rattus norvegicus) (UniProt P62483). Put plainly: KvBeta enzyme negative modulators, primary screen, biochemical, NADPH fluorescence (AID 622;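 active means fluorescence slope higher than the sample average by over 3 SD, cut at about -0.22 in these data, passing the limit was not always enough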;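 further: slope of raw intensity against log time taken from 70 to 1610 s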). Conditions: recombinant KvBeta, 4-cyanobenzaldehyde reduction, at 10 µM, stronger effect = higher value.
Assay [5] shares this target. The assay is described as follows: KvBeta positive modulators, primary screen, biochemical, NADPH fluorescence (AID 623;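 active means NADPH fluorescence slope more negative than the mean of all samples by about 3 SD, 99.7% confidence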;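 further: fluorescence intensity change per second fitted from 20 to 320 s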). The settings on record: Recombinant KvBeta, NADPH fluorescence decrease slope, 10 min; at 10 µM; stronger effect = lower value.
Assay [6] has as its target Alpha-2C adrenergic receptor (Homo sapiens) (UniProt P18825). The assay is described as follows: modulators of alpha2C/GIRK thallium flux, primary screen, cell-based, HEK293 alpha2C/GIRK1/2 (AID 624;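 active means fluorescence slope after compound addition differing from the mean of all screened samples at 99.7% confidence, in either direction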;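 further: slope of fluorescence ratio to pre-addition baseline per second over 15 to 24 s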). Conditions: thallium flux BTC fluorescence, at 10 µM, actives lie on both sides.
A short description of assay [7]: inhibitors of Sendai virus-induced IRF3 signaling, primary screen, TLR/RLR signaling modifier project, cell-based, Sendai virus stimulus, luciferase, 10K MLSCN set (AID 602276;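 active means inhibition at or above 50% at 10 µM; inactive means inhibition below 50%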;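 further: firefly luciferase from ISG56 promoter only with Renilla not read in this screen; 0% = Sendai virus plus DMSO and 100% = medium plus DMSO without virus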). The settings on record: HEK293 RL24 IRF3 luciferase reporter, at 10 µM, stronger effect = higher value. (In general: In a reporter assay the amount or activity of a reporter protein is the signal.)
A short description of assay [8]: inhibitors of poly I:C-induced TLR3 signaling, primary screen, cell-based, poly I:C stimulus, luciferase, 10K MLSCN set (AID 602277). The settings on record: HEK293-TLR3 RL24 IRF3 luciferase reporter, at 10 µM, stronger effect = higher value.

The term inhibition denotes the change of the read-out against control, counted positive when it falls.

Voltage-gated potassium channel subunit beta-2 (Rattus norvegicus), sequence (P62483 whole entry, looked up): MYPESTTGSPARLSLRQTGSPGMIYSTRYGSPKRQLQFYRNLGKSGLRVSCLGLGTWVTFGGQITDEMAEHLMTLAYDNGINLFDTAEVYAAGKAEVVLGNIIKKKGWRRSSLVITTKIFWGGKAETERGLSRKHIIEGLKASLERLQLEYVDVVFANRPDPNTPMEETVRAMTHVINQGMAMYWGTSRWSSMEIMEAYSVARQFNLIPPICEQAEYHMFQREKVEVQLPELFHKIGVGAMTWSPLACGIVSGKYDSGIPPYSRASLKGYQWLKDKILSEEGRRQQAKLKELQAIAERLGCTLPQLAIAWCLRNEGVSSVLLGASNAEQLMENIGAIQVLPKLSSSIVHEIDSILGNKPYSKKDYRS
Alpha-2C adrenergic receptor (Homo sapiens), sequence (P18825 whole entry, looked up): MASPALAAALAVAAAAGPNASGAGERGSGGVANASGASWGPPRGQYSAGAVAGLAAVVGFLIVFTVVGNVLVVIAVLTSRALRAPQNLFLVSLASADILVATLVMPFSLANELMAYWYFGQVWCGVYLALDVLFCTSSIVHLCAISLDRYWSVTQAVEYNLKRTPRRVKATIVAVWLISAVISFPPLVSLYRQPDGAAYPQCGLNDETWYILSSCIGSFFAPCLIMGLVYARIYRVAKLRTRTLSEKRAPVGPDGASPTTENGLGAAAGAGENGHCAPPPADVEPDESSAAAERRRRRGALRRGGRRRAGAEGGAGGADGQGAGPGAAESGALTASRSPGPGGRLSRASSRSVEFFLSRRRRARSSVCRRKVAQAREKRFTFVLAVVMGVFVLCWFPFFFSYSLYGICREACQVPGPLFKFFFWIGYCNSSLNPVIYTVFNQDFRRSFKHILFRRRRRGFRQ

For `COc1ccc(-c2nc3c(c(=O)n(C)c(=O)n3C)n2CC2CC(c3ccccc3)=NO2)cc1OC` (stereo not drawn), in assay [1], the cell count came to 233. For the same molecule, the inhibition in assay [1] is -3.2% (inactive); in assay [3], -3.5% (inactive); in assay [7] it was 29.6% (inactive); in assay [8] it was 30.8% (inactive). In addition, in assay [2], the inhibition of aggregation is 5.3% (inactive). The nuclei count in assay [2] is 87.9%; in assay [3], 86.7%. For the same molecule, the fluorescence slope in assay [4] is -0.587 (inactive). In assay [5], the NADPH fluorescence slope was -2.7e-05 (inactive). Moreover, in assay [6], the slope was 0.00673 (inactive).
With `CCCOc1cccc(C(=O)Nc2cc(NC(=O)c3ccco3)ccc2OC)c1`, the cell count in assay [1] is 436. The inhibition in assay [1] is 3.8% (inactive); in assay [3], 8.3% (inactive); in assay [7], 2.93% (inactive); in assay [8], -15% (inactive). Also, the inhibition of aggregation in assay [2] is 2.3% (inactive). Besides, the nuclei count in assay [2] is 101%; in assay [3], 105%. In assay [4], the fluorescence slope was -0.278 (inactive). For the same molecule, the NADPH fluorescence slope in assay [5] was -2.4e-05 (inactive). Further, in assay [6], the slope was 0.00685 (inactive).
Regarding `CCC(C)NC(=O)CC1Oc2ccc(C)cc2NC1=O` (stereo not drawn), the cell count in assay [1] was 585. Further, the inhibition in assay [1] was -2% (inactive); in assay [3], -116% (inactive); in assay [7] it was 2.24% (inactive); in assay [8] it was 22.9% (inactive). Moreover, the inhibition of aggregation in assay [2] is 9.7% (inactive). Further, the nuclei count is 100% in assay [2] and 126% in assay [3]. Also, the fluorescence slope in assay [4] is -0.56 (inactive). For the same molecule, the NADPH fluorescence slope in assay [5] is -1.5e-05 (inactive). Besides, in assay [6], the slope is 0.00629 (inactive).
`COCCn1c(SCc2csc(-c3ccccc3)n2)nc2ccccc21`: the cell count in assay [1] is 639. In addition, the inhibition in assay [1] is 7.2% (inactive); in assay [3], -24.6% (inactive); in assay [7], 1.52% (inactive); in assay [8], -1.01% (inactive). The inhibition of aggregation in assay [2] is -4% (inactive). The results for the nuclei count in assay [2] and in assay [3] were 97.2% and 96.8%, respectively. Further, in assay [4], the fluorescence slope was -0.456 (inactive). Moreover, the NADPH fluorescence slope in assay [5] is 7.6e-05 (inactive). Moreover, in assay [6], the slope was 0.00574 (inactive).
With `CCC(C)Nc1nc2c(c(=O)n(C)c(=O)n2C)n1Cc1ccc(F)cc1` (stereo not drawn), in assay [1], the cell count stood at 436. Moreover, the inhibition was 14.8% (inactive) in assay [1], -18.5% (inactive) in assay [3], 15.9% (inactive) in assay [7] and 23.7% (inactive) in assay [8]. Besides, the inhibition of aggregation in assay [2] is 9.6% (inactive). Further, the nuclei count in assay [2] is 100%; in assay [3], 106%. Also, the fluorescence slope in assay [4] was -0.617 (inactive). In addition, the NADPH fluorescence slope in assay [5] is -3.2e-05 (inactive). Further, the slope in assay [6] was 0.00579 (inactive).
As to `COc1cccc(NC(=O)C2C3C=CC4(O3)C2C(=O)N(C(C)C)C4C(=O)NC2CCCCC2C)c1` (stereo not drawn), the cell count in assay [1] was determined as 424. The inhibition in assay [1] was 2.6% (inactive); in assay [3], -98.5% (inactive); in assay [7], 2.64% (inactive); in assay [8], 7.71% (inactive). Moreover, the inhibition of aggregation in assay [2] is -8.5% (inactive). For the same molecule, the nuclei count in assay [2] amounted to 110%; in assay [3] it was 114%. Moreover, the fluorescence slope in assay [4] is -0.525 (inactive). The NADPH fluorescence slope in assay [5] is 3.5e-06 (inactive). Moreover, the slope in assay [6] was 0.00614 (inactive).
On to `COc1ccc2c(c1)cc(C(=O)O)n2C`, for which the cell count in assay [1] amounted to 773. The inhibition in assay [1] was 4.2% (inactive); in assay [3], -10.3% (inactive); in assay [7], 11.6% (inactive); in assay [8] it was 23.7% (inactive). Besides, the inhibition of aggregation in assay [2] is -20.2% (inactive). In addition, the nuclei count is 77.6% in assay [2] and 128% in assay [3]. In addition, the fluorescence slope in assay [4] was -0.393 (inactive). Further, the NADPH fluorescence slope in assay [5] is -6.4e-05 (inactive). In assay [6], the slope is 0.00479 (inactive).
Consider `Cn1c(SCCN2CCCCC2)nnc1-c1ccccc1Br`, for which the cell count in assay [1] came out at 493. Further, the inhibition is 4.4% (inactive) in assay [1], -13.3% (inactive) in assay [3], 13.4% (inactive) in assay [7] and 13.7% (inactive) in assay [8]. The inhibition of aggregation in assay [2] is 1.1% (inactive). The nuclei count is 70.5% in assay [2] and 98.3% in assay [3]. Besides, in assay [4], the fluorescence slope is -0.509 (inactive). The NADPH fluorescence slope in assay [5] is -3.5e-05 (inactive). In assay [6], the slope is 0.00556 (inactive).
Turning to `COc1ccccc1-n1c(C)nnc1SCC(=O)Nc1cccc(C(C)=O)c1`, the cell count in assay [1] came out at 388. Also, the inhibition in assay [1] was 4.3% (inactive); in assay [3], 52.4% (inactive); in assay [7] it was 17.5% (inactive); in assay [8] it was 13.3% (inactive). Moreover, the inhibition of aggregation in assay [2] was 3.5% (inactive). The nuclei count in assay [2] was found to be 104%; in assay [3], 95.1%. The fluorescence slope in assay [4] is -0.355 (inactive). In addition, the NADPH fluorescence slope in assay [5] is -8e-06 (inactive). In assay [6], the slope was 0.00484 (inactive).
For the molecule `CCOC(=O)C1C2C=CC3(CN(c4cccc(Cl)c4)C(=O)C13)O2` (stereo not drawn), in assay [1], the cell count was found to be 656. In addition, the inhibition was -0.3% (inactive) in assay [1], -11.3% (inactive) in assay [3], 13.2% (inactive) in assay [7] and 44.5% (inactive) in assay [8]. Also, the inhibition of aggregation in assay [2] is 8.1% (inactive). The nuclei count in assay [2] worked out at 105%; in assay [3] it was 110%. The fluorescence slope in assay [4] is -0.398 (inactive). In addition, the NADPH fluorescence slope in assay [5] was 9e-06 (inactive). The slope in assay [6] is 0.0053 (inactive).
On to `CN1/C(=C\C(=O)C(F)F)C(C)(C)c2ccccc21`, for which, in assay [1], the cell count was found to be 296. Moreover, the inhibition is 3.5% (inactive) in assay [1], 17.2% (inactive) in assay [3], 20.8% (inactive) in assay [7] and 17.4% (inactive) in assay [8]. The inhibition of aggregation in assay [2] is -24% (inactive). Besides, the nuclei count in assay [2] came out at 104%; in assay [3], 116%. For the same molecule, in assay [4], the fluorescence slope was -0.504 (inactive). Also, the NADPH fluorescence slope in assay [5] was 1.6e-05 (inactive). Also, the slope in assay [6] was 0.00399 (inactive).
On to `O=C1c2ccccc2C(Nc2ccc(-c3nc4ccccc4[nH]3)cc2)N1Cc1ccco1` (stereo not drawn), for which the cell count in assay [1] was determined as 701. The inhibition in assay [1] was -6.8% (inactive); in assay [3], -26.7% (inactive); in assay [7], -24% (inactive); in assay [8], -47.4% (inactive). Further, the inhibition of aggregation in assay [2] was -10.2% (inactive). Moreover, the nuclei count in assay [2] is 87.9%; in assay [3], 108%. Moreover, the fluorescence slope in assay [4] is -0.589 (inactive). In addition, in assay [5], the NADPH fluorescence slope was -2e-06 (inactive). Besides, in assay [6], the slope is 0.00641 (inactive).
Take `COc1ccc(C(CNC(=O)c2ccc(OCC3CCCO3)cc2)N2CCOCC2)cc1` (stereo not drawn): the cell count in assay [1] is 666. Also, the inhibition in assay [1] was 0.6% (inactive); in assay [3] it was 7.9% (inactive); in assay [7], 15.9% (inactive); in assay [8], 20.4% (inactive). For the same molecule, the inhibition of aggregation in assay [2] was -1.9% (inactive). The figures for the nuclei count in assay [2] and in assay [3] were 86.2% and 112%, respectively. The fluorescence slope in assay [4] is -0.49 (inactive). Further, the NADPH fluorescence slope in assay [5] was -4e-05 (inactive). Moreover, the slope in assay [6] was 0.00447 (inactive).
